Test results reported in the supplement of paper PMC6555819.

Test system: VDR:RXRa (NR concentration 270 nM, RXRa partner concentration 90 nM)
Assay: PBM binding z-score (relative to random genomic background probes); higher = stronger binding; sequences stand for … in GC…GCGATTGACAGCGTAGAATGAAGG
Method: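 Protein-binding microarray (Agilent 4x180K custom design, double-stranded 60-nt probes: 5' GC cap, 34-nt variable region, 24-nt constant primer region; full probe sequence given). Purified or IVT nuclear receptor:RXRα heterodimers (3:1 NR:RXRα, mostly 270:90 nM) or homodimers were incubated for 1 h in PBS with 2% milk and no ligand, then detected with Alexa488 antibodies. Fluorescence from o1-orientation probes (~5 replicates averaged) was converted to z-scores against 500 random hg19 background probes. Variable regions are seed direct-repeat (DR0–DR5) sites, all their single-nucleotide variants and half-site ablations.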

Row | Sequence | PBM binding z-score
1 | CAACCTAGGTCAGGGCCAGTATAGGAGGAACGTT | 0.746
2 | TGTCAAAGTCCAAAGGTAACGTAAGTATCCACAC | 0.386
3 | ACTAGCAGGCCAAGGGTCACTCATGATTAGTCCG | 2.64
4 | CCTACTGGGCCAATCAGAGGTCATTGATCATATG | 4.12
5 | AATACAGGGTCACTAGTCCAGAGTAGGTACGAAT | 4.05
6 | CCTAGTTGGTCCAGGTCACACACGCTATAGGTAC | 2.54
7 | CCTCGGAGGGCAGAAGGTCAGAGCTGTCCGCTTT | 1.17
8 | CGAACTAGGTCATCCAGGACAGTGATTACATTGA | 4.57
9 | AGAACGATGGCAATGAGTTGATAGCACGGGTGGC | 0.528
10 | ATCTCTAGGTAACCAAGTTTAGTGAATGCCGAAC | 1.55
11 | CCTATTACTTGACCATAAGGGCAACCGAAGCTCG | 0.976
12 | ATATGTAGGTTATCCGGTCATTCAGTTTGCGCAT | 2.65
13 | CGTCCAAGGTCAGTGCTAGGTCAGTGAAAGCATT | 3.71
14 | CCGACTGGGGCAGAAAGGTCACCATACCATCCGG | 4.43
15 | TAGCCTAGGTCATTGGGCCAGTTTAGTACGCATC | 2.37
16 | ACCAGTTGGTCAGCTGAGGTCACACACAATTCGG | 4.45
17 | ACTATTAGTTGACTTAGGGCCACCGATACGACGC | 0.067
18 | ACCGAAAGGTCGACGAGGTGAGTATACACCGTTT | 5.14
19 | CCTCGGAGGACAACAGGGGGTCAGAGCTGCCAGA | 3.17
20 | TAGCCTAGGTCACGCGGGCCAGTATAGTGTCGGC | 3.35

Row | Sequence | PBM binding z-score
21 | TCTTGTAGATCAAGCAGGTTAAGTAAGCCTGAGT | 0.507
22 | GCTTACGGGTCAAGGGTTATAGCATGAATAGAAT | 4.33
23 | CTCGAAAAGTCGGTTGAGGTGAGTATACGGATAA | -0.065
24 | CCTACTGGGCCATCAGTTCATTGATATCAACGTT | 1.13
25 | CCTACTGGGCCATCAGGTCATTCATATCAACGTT | 1.67
26 | ATCGAAAGCTCGACGAGGTGAGTATACACCGTTT | -0.25
27 | CGAACTAGGTCATTGACAGGAAAGTGAATAGTAA | 1.73
28 | GCATATAGGTAATACAAGGTGGAAGTCCGATTGT | -0.118
29 | CCTGCTAGGTCAATGCTCAGCTAAAGCAGCTCGC | 0.598
30 | ACTCGGAGGACAAAGTTCAGAGCTACGCCAGTGA | 1.95
31 | TTACCAAGGTGAAGGTAGTTGATCCCTCTGTAGA | 0.0573
32 | CAAACTAGGTCAAGAGGTCCAAGTCCGCTTCCCG | 4.71
33 | ATATGTAAGTTAAGGGTCATTCAGGTTGGTTCGC | 5.46
34 | TCTGCTAGGTCAACGATGGTCAACTAATCTGCTA | 2.27
35 | GTACCAAGGTGAATAGCTCGTTGATGAGTAGGCG | -0.223
36 | TAGCCTAGCTCATGCGGGCCAGTATAGTGTCGGC | -1.1
37 | TTACCAAGCTGAAAGGTCGTTGATGCACGCCTTG | 1.07
38 | TCTAATTGGTCAAAGGTCACACACTCGAAATGCG | 5.62
39 | ACTAGTTGGTCAGCTGAGGTCCCACACAATTCGG | -0.0724
40 | CCGCGGAGGACAACAGGAGGTCAGAGCTGCCAGA | 1.8
